In all, about 69,000 compounds went through this assay and about 8,600 (12%) showed an effect of 50% or more. The sample as a whole holds a higher share of strong results than the screen did.
system: Plasmodium berghei; test: Screen against P. berghei liver stage (PbLuc), transformed with Luciferase, at 10uM; format: functional, HepG2; settings: tested at 10 uM

| SMILES | INHIBITION |
| --- | --- |
| CCN1CCC2(CC1)CC(NCc1ccncc1)c1ccccc1O2 (stereo not given) | 43.9% |
| CCn1cnnc1C1CCN(C(=O)c2ccc3cc[nH]c3c2)CC1 | 30.8% |
| Cc1ccc(-c2noc(CN3CCOC(Cn4cccn4)C3)n2)cc1 (stereo not given) | 48.6% |
| O=C(c1ccccc1F)N1CC[C@@H]2CN(c3ncccn3)CCO[C@@H]2C1 | 69.5% |
| CC(OCC(F)(F)F)C(=O)N1CCCC1 (stereo not given) | -1.37% |
| C=Cc1ccc(C(=O)N2CCCC(Nc3ccc(F)c(F)c3)C2)cc1 (stereo not given) | 37.1% |
| Cc1cc(-c2nn3c(C4CCC4)nnc3s2)on1 | 34.6% |
| COCCCC1(CO)CCCN(CCOC)C1 (stereo not given) | -6.88% |
| Cc1cc(C(=O)N2CCCN(Cc3cnn(C(C)C)c3)CC2)no1 | 39.3% |
| CCOc1cc(NC(=O)N2CCC(c3nnc[nH]3)CC2)ccc1C | 56.6% |
| Cc1ccc2c(ccn2CCC(=O)NC[C@@H]2CCCN3CCCC[C@H]23)c1 | -3.95% |
| CC(C)c1nn(C)c(N(C)C)c1CNCc1cscn1 | -11% |
| CCNC(=O)NCCc1csc(N2CCCC2)n1 | 39.7% |
| CC(Nc1nc(-c2ccccc2)nc2c1CCNCC2)c1cccnc1 (stereo not given) | 31.4% |
| CCn1cnnc1C1CCN(C(=O)c2ccoc2C)CC1 | -5.07% |
| CC(C)c1ccc(OCCC(=O)N2CCC(C(=O)N(C)C)CC2)cc1 | -37.55% |
| CCC(C)NS(=O)(=O)c1ccc(C=Cc2onc(C)c2NC(C)=O)cc1 (stereo not given) | -9.55% |
| Cc1cc(N2CCCC3(CN(C)C(=O)O3)C2)c2cc3c(cc2n1)OCO3 (stereo not given) | 28.6% |
| Cc1c(Cl)cc(C(=O)N(CCO)Cc2nccn2C)cc1Cl | -8.47% |
| O=C(c1ncoc1C1CC1)N1CCCN(CCCc2ccccc2)CC1 | 83.9% |
| Cc1ccccc1CSc1nc(N)cc(N2CCOCC(CO)C2)n1 (stereo not given) | 46.6% |
| CCCc1nc(C(C)(C)NC(=O)C2CC(=O)N(CC(C)C)C2)no1 (stereo not given) | -5.25% |
| COc1ccc2c(c1)CCCN(C(=O)NCC1CCCO1)C2 (stereo not given) | 37.4% |
| CCCOC(=O)N1CCCC2(CCN(Cc3cccc(C#N)c3)C2)C1 (stereo not given) | 2.7% |
| CC(C)(C)CC(=O)NCCn1nc(C2CCNC2)c2cccnc21 (stereo not given) | 54.5% |
| CCC(CO)NCc1ccc(-c2ccccc2)o1 (stereo not given) | 50.8% |
| CSc1nccc(N2CCC(NCc3ccc4nsnc4c3)CC2)n1 | 76.9% |
| COc1ccc(-c2ccnc(N)c2)c(OC)c1 | -10.5% |

| SMILES | INHIBITION |
| --- | --- |
| CCOC(=O)c1sc2ccsc2c1CNC(=O)CC | 57.2% |
| CN(Cc1ccccc1)C(=O)Cn1nc(N2CCSCC2)ccc1=O | -22.9% |
| Cc1nn(C)c(C)c1C1SCC(=O)Nc2c1c(O)nn2C(C)C (stereo not given) | 52.5% |
| CN(C)C(=O)CN1CCC2(C1)CN(CC1CCOC1)C2 (stereo not given) | 8.31% |
| CC(C)CNC(=O)CNC(=O)NC(C)COc1ccccc1F (stereo not given) | -24.5% |
| Cc1ncc(CN(C)CCO)c2cc(C(=O)c3ccc(Br)cc3)oc12 | 36.8% |
| Cc1cn2c(n1)CCC(NC(=O)c1[nH]nc(C)c1Br)C2 (stereo not given) | 64.7% |
| O=C(CN1CCOC(Cn2cccn2)C1)NCCc1cccs1 (stereo not given) | 6.49% |
| CCSc1ccccc1C(=O)N(CCOC)Cc1ccoc1 | 25.1% |
| COc1ccnc(NC(Cc2ccccc2)C(=O)N(C)C)n1 (stereo not given) | 8.7% |
| O=C(Cc1cccc(F)c1)N1C[C@H]2CN(Cc3cccnc3)C[C@H]2C1 | 0.112% |
| Cc1[nH]nc(CCC(=O)NCC2COc3ccccc3C2)c1C (stereo not given) | 13.7% |
| COCCN1CCC2(COCc3c(C)nc(N4CCOCC4)nc32)C1 (stereo not given) | -24.8% |
| O=C(CN1CCN(CC2CCOc3ccccc3C2)CC1)N1CCCC1 (stereo not given) | 16.1% |
| Cc1cc(C(=O)NCc2cccnc2N(C)C)c(C)o1 | 26.3% |
| COCc1nc(C(=O)N2CCCC2c2ccc(OC)cc2)cs1 (stereo not given) | 46.2% |
| Cc1cc(C)c2[nH]c(C(=O)NCCN3CCNC3=O)c(C)c2c1 | -16.3% |
| Cc1nsc(N2CCN(C(=O)Nc3cccc(F)c3)CC2)n1 | 68.3% |
| CCCN1CCC(NC(=O)c2csc(C)c2-c2ccc(C)cc2)CC1 | 1.56% |
| CCc1ocnc1C(=O)N1CCN(c2ccc3ccccc3c2)CC1 | 26.5% |
| CN(Cc1nc(Cc2ccccc2F)no1)CC1Cc2ccccc2O1 (stereo not given) | 52% |
| Cc1nc2ccc(C(=O)N3CCn4c(C)nnc4C3)cc2nc1C | 1.56% |
| CCCn1cc(C(=O)NC(C)c2c(C)nn(CC)c2C)c(C)n1 (stereo not given) | 43% |
| CSc1ccc(C(=O)N2CCOCC2c2c(C)nn(C)c2C)o1 (stereo not given) | 23.4% |
| Cn1ncc2c(NCC3CCS(=O)(=O)C3)nc(-c3ccncc3)nc21 (stereo not given) | 15.1% |
| CSCCc1nc(-c2ccc3c(c2)OCO3)n(C)n1 | 25.9% |
| CCS(=O)(=O)N1CCN(C(C)c2ccccc2OC)CC1 (stereo not given) | 13.5% |
